Consider 23 targets from the supplement of paper PMC10849652.

Targets with a hit are over-represented here; the source holds about 8,800 in all. About 0.5% of all pairs of compound and target were hits. Unmarked numbers belong to inactive results.

Holding throughout (assay): log2 fold change, soluble protein after heating vs DMSO (PISA); higher = thermal stabilisation; K562 lysate, 10 uM; active = over 0.2 and 3.5 SD of the protein, either way, in both replicates (recomputed)
Compound in one test: C#Cc1cccc(Nc2ncnc3cc(OCCOC)c(OCCOC)cc23)c1 [erlotinib]
The essentials: (§1)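 Thermal stability, expressed as log-two fold change relative to solvent controls, is given from duplicates. Crude K562 extract in PBS pH 7.4 with 1 mM MgCl2, at 1 mg/mL protein, was treated with 10 μM compound for 30 min and heated in aliquots for 3 min across 48°C-58°C. After pooling, adjustment to 0.5% NP-40 at 4°C and centrifugation at 21,000xg for 90 min, supernatant protein was measured by TMTpro 16plex LC-MS/MS with channel sums equalised.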

Compound in test [1]: C1=CC(=CC=C1C2=NC3=C(N2)C=C(C=C3)C(=O)N)OC4=CC=C(C=C4)Cl
The essentials: as §1

Compound in test [2]: C1=CC=C(C=C1)C2=NC(=C(N2)C3=CC=NC=C3)C4=CC(=C(C=C4)Cl)O
An outline of the steps:
as §1

Compound in the next test: C1COCCN1CCN2C3=CC=CC=C3N=C2NC(=O)C4=CC(=CC=C4)[N+](=O)[O-] [IRAK-1-4 Inhibitor I]
An outline of the steps: as §1

Compound in test [3]: C/C(=N\NC(=O)C1=CC(=CC=C1)S(=O)(=O)N2CCOCC2)/C3=C(C=CC(=C3)Cl)O
An outline of the steps:
as §1

Compound in test [4]: C1=CC2=C(C=CC(=C2)/C=C\3/C(=O)NC(=NCC4=CC=CS4)S3)N=C1
The essentials: as §1

Compound in test [5]: C1=CC=C2C(=C1)C3=NNC4=CC=CC(=C43)C2=O
An outline of the steps:
as §1

Compound in test [6]: C1CCN(C1)C(=O)NC2=CC=CC(=C2)NC3=NC=C(C(=N3)NCCC4=CN=CN4)Br
An outline of the steps: as §1

Compound in test [7]: C1CN(CCC1(CC2=CC=C(C=C2)Cl)N)C3=NC=NC4=C3C=CN4
An outline of the steps:
as §1

Compound in test [8]: C1=CC2=NC=CN=C2C=C1/C=C/3\C(=O)NC(=O)S3
The essentials: as §1

Chain of UniProt Q99496 (Q99496 whole entry, looked up): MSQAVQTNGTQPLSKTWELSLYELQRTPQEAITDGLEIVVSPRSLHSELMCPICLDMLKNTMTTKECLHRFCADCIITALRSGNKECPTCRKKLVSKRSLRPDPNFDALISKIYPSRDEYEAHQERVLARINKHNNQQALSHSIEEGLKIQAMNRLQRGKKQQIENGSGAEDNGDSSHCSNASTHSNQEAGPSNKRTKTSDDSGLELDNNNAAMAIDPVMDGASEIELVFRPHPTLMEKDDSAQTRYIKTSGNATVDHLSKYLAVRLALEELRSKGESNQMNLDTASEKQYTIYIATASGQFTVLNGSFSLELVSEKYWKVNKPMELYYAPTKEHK
Chain of UniProt Q92698 (Q92698 whole entry, looked up): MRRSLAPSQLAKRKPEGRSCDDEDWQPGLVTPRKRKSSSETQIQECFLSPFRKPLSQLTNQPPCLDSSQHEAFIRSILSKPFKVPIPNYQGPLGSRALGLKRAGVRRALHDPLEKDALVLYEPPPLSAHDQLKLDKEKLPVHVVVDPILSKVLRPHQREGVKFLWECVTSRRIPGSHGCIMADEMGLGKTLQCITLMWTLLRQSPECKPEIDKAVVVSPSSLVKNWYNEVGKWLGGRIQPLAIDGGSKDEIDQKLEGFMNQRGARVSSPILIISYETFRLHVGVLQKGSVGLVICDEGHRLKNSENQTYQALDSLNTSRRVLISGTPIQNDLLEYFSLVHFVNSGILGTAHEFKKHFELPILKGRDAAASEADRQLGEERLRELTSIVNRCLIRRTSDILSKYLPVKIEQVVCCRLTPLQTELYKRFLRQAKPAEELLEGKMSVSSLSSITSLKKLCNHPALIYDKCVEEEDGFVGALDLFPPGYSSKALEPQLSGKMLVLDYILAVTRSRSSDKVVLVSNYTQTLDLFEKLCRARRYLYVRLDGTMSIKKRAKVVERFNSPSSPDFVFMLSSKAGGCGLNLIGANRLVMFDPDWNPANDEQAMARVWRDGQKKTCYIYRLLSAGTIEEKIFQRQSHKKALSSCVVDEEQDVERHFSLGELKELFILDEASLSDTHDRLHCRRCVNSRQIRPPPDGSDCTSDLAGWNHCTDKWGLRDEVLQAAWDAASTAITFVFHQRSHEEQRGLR
Chain of UniProt P19793 (P19793 whole entry, looked up): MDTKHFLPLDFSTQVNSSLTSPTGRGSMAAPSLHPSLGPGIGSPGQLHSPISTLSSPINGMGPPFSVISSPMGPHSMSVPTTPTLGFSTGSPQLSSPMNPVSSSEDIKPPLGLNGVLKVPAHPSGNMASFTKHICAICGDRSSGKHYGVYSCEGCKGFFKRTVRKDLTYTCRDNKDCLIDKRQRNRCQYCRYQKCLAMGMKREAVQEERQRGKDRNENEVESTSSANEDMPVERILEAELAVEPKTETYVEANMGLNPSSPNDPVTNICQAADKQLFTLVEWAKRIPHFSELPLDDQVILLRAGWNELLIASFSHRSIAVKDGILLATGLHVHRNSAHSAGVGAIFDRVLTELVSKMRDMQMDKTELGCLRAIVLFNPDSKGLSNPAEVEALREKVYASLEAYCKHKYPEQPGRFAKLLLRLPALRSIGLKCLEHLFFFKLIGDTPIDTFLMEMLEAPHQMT
Chain of UniProt Q9Y6D0 (Q9Y6D0 whole entry, looked up): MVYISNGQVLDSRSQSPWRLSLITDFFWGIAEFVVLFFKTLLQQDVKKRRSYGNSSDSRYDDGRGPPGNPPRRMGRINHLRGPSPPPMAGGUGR
Chain of UniProt Q9BWG6 (Q9BWG6 whole entry, looked up): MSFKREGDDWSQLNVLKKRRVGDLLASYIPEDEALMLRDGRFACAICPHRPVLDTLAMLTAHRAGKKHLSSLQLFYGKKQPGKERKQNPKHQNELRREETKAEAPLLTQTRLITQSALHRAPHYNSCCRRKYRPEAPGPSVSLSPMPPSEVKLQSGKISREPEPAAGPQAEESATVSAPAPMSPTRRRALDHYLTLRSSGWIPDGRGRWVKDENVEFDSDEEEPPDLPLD
Chain of UniProt Q8TEB9 (Q8TEB9 whole entry, looked up): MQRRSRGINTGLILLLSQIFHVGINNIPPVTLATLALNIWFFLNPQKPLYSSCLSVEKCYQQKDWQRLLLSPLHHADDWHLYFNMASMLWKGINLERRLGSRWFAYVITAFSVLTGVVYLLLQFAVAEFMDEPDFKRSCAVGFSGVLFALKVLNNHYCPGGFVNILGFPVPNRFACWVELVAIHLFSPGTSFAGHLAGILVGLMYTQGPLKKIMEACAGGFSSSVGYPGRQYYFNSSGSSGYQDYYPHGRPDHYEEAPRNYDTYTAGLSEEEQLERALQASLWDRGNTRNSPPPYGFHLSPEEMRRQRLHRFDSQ
Chain of UniProt Q9HCK4 (Q9HCK4 whole entry, looked up): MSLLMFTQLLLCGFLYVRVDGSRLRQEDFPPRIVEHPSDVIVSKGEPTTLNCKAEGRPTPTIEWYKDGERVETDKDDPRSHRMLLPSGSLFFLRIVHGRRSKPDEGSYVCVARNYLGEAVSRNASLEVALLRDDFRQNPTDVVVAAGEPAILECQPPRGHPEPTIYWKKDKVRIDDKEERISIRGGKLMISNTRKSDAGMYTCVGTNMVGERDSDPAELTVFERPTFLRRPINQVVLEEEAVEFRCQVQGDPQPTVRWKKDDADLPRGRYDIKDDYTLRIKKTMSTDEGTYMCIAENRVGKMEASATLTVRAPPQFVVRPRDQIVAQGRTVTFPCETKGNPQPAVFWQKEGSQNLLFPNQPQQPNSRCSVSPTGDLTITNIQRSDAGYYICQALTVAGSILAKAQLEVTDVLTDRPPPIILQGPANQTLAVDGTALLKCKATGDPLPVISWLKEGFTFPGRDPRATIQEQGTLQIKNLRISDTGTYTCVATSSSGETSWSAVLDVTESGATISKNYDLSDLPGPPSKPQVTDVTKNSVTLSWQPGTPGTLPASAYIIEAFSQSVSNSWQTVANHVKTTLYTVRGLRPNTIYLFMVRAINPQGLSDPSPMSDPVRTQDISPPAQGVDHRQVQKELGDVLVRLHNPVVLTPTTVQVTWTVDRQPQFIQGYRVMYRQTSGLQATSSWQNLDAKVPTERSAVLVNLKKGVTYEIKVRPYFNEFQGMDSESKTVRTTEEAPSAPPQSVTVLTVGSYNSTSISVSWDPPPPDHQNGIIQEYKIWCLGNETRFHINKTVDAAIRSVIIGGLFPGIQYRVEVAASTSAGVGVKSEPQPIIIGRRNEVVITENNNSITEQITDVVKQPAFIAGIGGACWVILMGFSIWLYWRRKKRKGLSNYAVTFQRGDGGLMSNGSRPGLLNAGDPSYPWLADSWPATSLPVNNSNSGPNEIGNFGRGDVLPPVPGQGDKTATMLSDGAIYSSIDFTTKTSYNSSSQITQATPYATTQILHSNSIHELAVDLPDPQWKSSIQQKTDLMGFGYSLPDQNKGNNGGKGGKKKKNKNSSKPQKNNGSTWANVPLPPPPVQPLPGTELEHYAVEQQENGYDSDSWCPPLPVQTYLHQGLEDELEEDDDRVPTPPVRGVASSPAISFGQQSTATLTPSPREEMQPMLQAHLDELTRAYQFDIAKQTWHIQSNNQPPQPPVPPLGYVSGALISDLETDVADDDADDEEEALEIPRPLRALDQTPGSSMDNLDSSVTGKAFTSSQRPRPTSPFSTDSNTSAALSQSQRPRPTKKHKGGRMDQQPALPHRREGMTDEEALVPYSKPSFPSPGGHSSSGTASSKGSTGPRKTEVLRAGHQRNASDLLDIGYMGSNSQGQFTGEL
Chain of UniProt Q9UPW6 (Q9UPW6 whole entry, looked up): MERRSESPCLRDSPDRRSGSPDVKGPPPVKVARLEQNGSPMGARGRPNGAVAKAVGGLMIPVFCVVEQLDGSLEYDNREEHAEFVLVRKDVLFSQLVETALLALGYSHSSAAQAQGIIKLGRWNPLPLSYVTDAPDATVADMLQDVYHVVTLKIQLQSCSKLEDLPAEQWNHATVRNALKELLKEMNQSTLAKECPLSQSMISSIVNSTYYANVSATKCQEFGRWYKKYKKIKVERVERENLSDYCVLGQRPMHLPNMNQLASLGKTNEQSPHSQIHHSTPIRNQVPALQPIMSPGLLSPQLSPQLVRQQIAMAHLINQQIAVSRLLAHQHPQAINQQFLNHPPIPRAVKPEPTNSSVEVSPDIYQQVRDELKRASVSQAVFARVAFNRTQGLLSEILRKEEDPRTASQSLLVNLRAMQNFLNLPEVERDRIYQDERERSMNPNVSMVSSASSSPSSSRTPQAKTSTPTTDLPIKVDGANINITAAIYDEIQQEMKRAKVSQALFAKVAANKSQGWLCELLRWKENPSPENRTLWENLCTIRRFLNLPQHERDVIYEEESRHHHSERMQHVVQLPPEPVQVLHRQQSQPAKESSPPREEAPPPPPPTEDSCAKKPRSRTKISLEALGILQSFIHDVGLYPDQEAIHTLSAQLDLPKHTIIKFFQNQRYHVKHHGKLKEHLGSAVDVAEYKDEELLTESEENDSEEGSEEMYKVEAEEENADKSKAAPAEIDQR
Chain of UniProt Q96LT9 (Q96LT9 whole entry, looked up): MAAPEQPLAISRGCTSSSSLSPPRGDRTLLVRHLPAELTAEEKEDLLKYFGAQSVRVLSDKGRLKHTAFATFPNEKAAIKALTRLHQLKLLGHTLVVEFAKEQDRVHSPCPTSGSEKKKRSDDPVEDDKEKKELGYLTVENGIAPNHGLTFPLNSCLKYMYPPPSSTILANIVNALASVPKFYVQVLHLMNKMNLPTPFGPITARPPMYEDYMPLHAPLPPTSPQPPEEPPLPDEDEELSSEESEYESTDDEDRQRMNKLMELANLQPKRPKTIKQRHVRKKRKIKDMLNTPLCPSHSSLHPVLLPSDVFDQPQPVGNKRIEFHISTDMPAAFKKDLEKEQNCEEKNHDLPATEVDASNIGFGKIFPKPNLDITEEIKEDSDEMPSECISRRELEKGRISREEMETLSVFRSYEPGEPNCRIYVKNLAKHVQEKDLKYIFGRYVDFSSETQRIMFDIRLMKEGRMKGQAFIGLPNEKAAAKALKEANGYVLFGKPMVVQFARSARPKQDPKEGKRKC
Chain of UniProt Q9BUV8 (Q9BUV8 whole entry, looked up): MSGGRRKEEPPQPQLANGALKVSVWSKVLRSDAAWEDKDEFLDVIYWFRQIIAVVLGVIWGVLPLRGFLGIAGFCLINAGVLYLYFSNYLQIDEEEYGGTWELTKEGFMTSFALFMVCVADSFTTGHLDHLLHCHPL

Turning to RNPC3 (UniProt Q96LT9), the log2 fold change in the test with erlotinib is 0.004; in test [1], -0.059; in [2], 0.011; with IRAK-1-4 Inhibitor I it was 0.076.

With RNF2 (UniProt Q99496), the log2 fold change in the test with erlotinib is 0.061; in test [3], -0.088; in [1] it was -0.031; in test [4], 0.036; in test [2], 0.002; in test [5] it was -0.01. For the same target, the results for the log2 fold change (in test [6]; in test [7]; in the test with IRAK-1-4 Inhibitor I) were 0.048, -0.037 and -0.039, respectively.

Take SCNM1 (UniProt Q9BWG6): the log2 fold change in the test with erlotinib was 0.045; in test [1], 0.044; in [2] it was -0.005; in test [6], -0.054; in test [7], -0.158; with IRAK-1-4 Inhibitor I, -0.021.

As to SEC16A isoform 3 (UniProt O15027), the log2 fold change is 0.41 in [2] and 0.123 in the test with IRAK-1-4 Inhibitor I.

With RHOU (UniProt Q7L0Q8), the log2 fold change is -0.052 in the test with erlotinib; 0.07 in [3]; -0.096 in [1]; -0.054 in test [4]; 0.002 in test [2]; 0.061 in test [5]. Moreover, the log2 fold change in [6] was -0.006; in test [7] it was 0.03; with IRAK-1-4 Inhibitor I, -0.089.

For the target RXRB isoform 3 (UniProt P28702), the log2 fold change with erlotinib is -0.025; in [3], 0.006; in test [1] it was -0.038; in test [4] it was -0.014; in test [8], 0.051; in [5] it was -0.039. In addition, the figures for the log2 fold change in test [6] and in [7] were 0.011 and -0.015, respectively.

In the case of RAD54L (UniProt Q92698), the log2 fold change with erlotinib is -0.026; in test [1], -0.005; in test [8], -0.072; in [2], -0.071; in the test with IRAK-1-4 Inhibitor I it was 0.02.

Consider SEC16A isoform 2 (UniProt O15027), for which the log2 fold change in test [2] is -0.07; with IRAK-1-4 Inhibitor I, -0.053.

RAB5IF isoform 5 (UniProt Q9BUV8): the log2 fold change in the test with erlotinib was 0.193; in test [3] it was 0.021; in [1], 0.082; in test [4], 0.001; in test [8], -0.052; in test [5], -0.036. For the same target, the log2 fold change in test [6] was -0.065; in test [7], 0.034.

Take RPS6KA5 (UniProt O75582): the log2 fold change in the test with erlotinib is -0.036; in [3], -0.161; in test [1], 0.2; in [4], 0.014; in test [2] it was 0.023; in test [5], 0.152. For the same target, the log2 fold change in [6] was -0.02; in test [7] it was -0.11; in the test with IRAK-1-4 Inhibitor I, 0.014.

Regarding SERAC1 (UniProt Q96JX3), the log2 fold change in the test with erlotinib was 0.004; in test [1], -0.235; in test [8] it was -0.014; in test [6], 0.123; in test [7] it was 0.056.

For RHBDD1 (UniProt Q8TEB9), the log2 fold change in test [3] is -0.476; in [4], 0.19; in test [8] it was 0.337; in [5] it was -0.056; in [6], -0.093; in [7] it was 0.159.

Turning to ROBO2 isoform 3 (UniProt Q9HCK4), the log2 fold change is 0.042 in the test with erlotinib, -0.013 in [1], 0.008 in test [2] and -0.062 in the test with IRAK-1-4 Inhibitor I.

Take SELENOK (UniProt Q9Y6D0): the log2 fold change in test [3] was -0.075; in [4], 0.02; in test [8], 0.089; in test [5] it was 0.044.

On to RAP1B (UniProt F5GZG1), for which the log2 fold change in the test with erlotinib was -0.028; in test [3], 0.332; in test [1] it was 0.101; in test [4] it was -0.048; in [8] it was -0.206; in [5], -0.08. In addition, the log2 fold change in [6] was -0.081; in test [7] it was 0.04.

As to SEMA4G isoform 2 (UniProt Q9NTN9), the log2 fold change in the test with erlotinib is 0.005; in [3] it was -0.137; in test [1], -0.063; in [4], 0.032; in [5] it was -0.011; in test [6], 0.034. The log2 fold change in [7] was -0.112.

As for S100A6 (UniProt P06703), the log2 fold change was 0.045 in the test with erlotinib; 0.346 in [3]; -0.025 in [1]; 0 in test [4]; -0.196 in [2]; 0.02 in [5]. For the same target, the figures for the log2 fold change (in test [6]; in test [7]; in the test with IRAK-1-4 Inhibitor I) were 0.352, 0.151 and -0.209, respectively.

Consider RYR1 (UniProt P21817), for which the log2 fold change with erlotinib is -0.077; in [1], -0.174; in test [8], 0.012; in test [2], -0.025; in test [6], -0.029; in test [7] it was -0.057. The log2 fold change in the test with IRAK-1-4 Inhibitor I was -0.003.

Take SATB2 (UniProt Q9UPW6): the log2 fold change with erlotinib is -0.019; in test [3] it was -0.044; in [1], 0.022; in test [4], -0.01; in test [2], -0.006; in test [5], 0.031. Further, the log2 fold change in test [6] is -0.033; in test [7], 0.009; with IRAK-1-4 Inhibitor I, 0.027.

RXRA (UniProt P19793): the log2 fold change was 0.102 in the test with erlotinib, 0.008 in test [1], -0.025 in test [2] and 0.113 with IRAK-1-4 Inhibitor I.

Consider RAD54L2 (UniProt Q9Y4B4), for which the log2 fold change with erlotinib is 0.186; in test [3] it was -0.176; in test [1], -0.103; in test [4], -0.035; in test [8], -0.135; in test [5] it was 0.002. For the same target, the log2 fold change in [6] is -0.046; in [7], 0.055.

Take RAD17 (UniProt O75943): the log2 fold change was 0.005 in test [3]; -0.1 in test [4]; 0.014 in test [8]; -0.047 in [2]; -0.458 (active) in test [5]; 0.031 in test [6]. The log2 fold change in test [7] is 0.019; in the test with IRAK-1-4 Inhibitor I, 0.021.

With RPS6KA3 (UniProt P51812), the log2 fold change is -0.04 in the test with erlotinib; -0.003 in test [3]; 0.182 in [1]; 0.004 in test [8]; 0.026 in test [2]; 0.328 in test [5]. In addition, the log2 fold change in test [6] was 0.082; in test [7] it was -0.043; with IRAK-1-4 Inhibitor I, -0.019.
